Data published in PubChem BioAssay (NCI).
Compounds without any hit were thinned out: in the full panel of roughly 83,000, 20% have a hit.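 Growth was measured after 48 h exposure to one concentration of compound in 96-well plates. Values under 10 count as active.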 The source made the active and inactive calls.

Tests used:
Test in all cases: NCI-60 one-dose screen, 48 h (100 = growth as untreated, 0 = no growth, -100 = all killed)
Settings in all cases: 10 µM unless noted
DU-145 prostate = system: DU-145 prostate
K-562 leukemia = system: K-562 leukemia
MALME-3M melanoma = system: MALME-3M melanoma
MDA-MB-231 breast = system: MDA-MB-231 breast
RXF 393 renal = system: RXF 393 renal
SF-268 CNS = system: SF-268 CNS
SF-295 CNS = system: SF-295 CNS
SF-539 CNS = system: SF-539 CNS
UACC-257 melanoma = system: UACC-257 melanoma
M14 melanoma = system: M14 melanoma

Measured: growth

O=C1C(Br)=CC2C1C1C3CCC3C2(Br)C12OCCO2 (stereo not given)
inactive: DU-145 prostate 19.7% | K-562 leukemia 15.8% | MALME-3M melanoma 46% | MDA-MB-231 breast 51.7% | RXF 393 renal 18.4% | SF-268 CNS 25.6% | SF-295 CNS 31.4% | SF-539 CNS 14.5% | UACC-257 melanoma 54% | M14 melanoma 44.4%

CCCCCCCCCCCCOC(=O)/C=C\C(=O)NC(N)=O
inactive: DU-145 prostate 95.4% | K-562 leukemia 44.2% | MALME-3M melanoma 102% | MDA-MB-231 breast 93.5% | RXF 393 renal 69.3% | SF-268 CNS 107% | SF-295 CNS 102% | SF-539 CNS 95.5% | UACC-257 melanoma 85.2% | M14 melanoma 93.6%

CCCCCCCCCCCCc1ccc([N+](CC)(CC)CC)cc1
active: MALME-3M melanoma -11.1%
inactive: DU-145 prostate 58.8% | K-562 leukemia 16.3% | MDA-MB-231 breast 41.7% | RXF 393 renal 45.8% | SF-268 CNS 47.8% | SF-295 CNS 48.9% | SF-539 CNS 58.7% | UACC-257 melanoma 13.6% | M14 melanoma 32.5%

CCCCCCCCCCCCCCCC[n+]1cccc(C#N)c1
active: K-562 leukemia 6.02%
inactive: DU-145 prostate 68.2% | MALME-3M melanoma 92% | MDA-MB-231 breast 69.7% | RXF 393 renal 17.4% | SF-268 CNS 53.3% | SF-295 CNS 91.5% | SF-539 CNS 25.5% | UACC-257 melanoma 103% | M14 melanoma 62%

COC(=O)C(N)CC(C)C (stereo not given)
active: MDA-MB-231 breast -50.4%
inactive: DU-145 prostate 101% | K-562 leukemia 88.8% | MALME-3M melanoma 95.2% | RXF 393 renal 98.2% | SF-268 CNS 96.8% | SF-295 CNS 109% | SF-539 CNS 112% | UACC-257 melanoma 102% | M14 melanoma 92.6%

O=C(CCC(=O)N(CCO)CCO)N(CCO)CCO
inactive: DU-145 prostate 107% | K-562 leukemia 96% | MALME-3M melanoma 103% | MDA-MB-231 breast 109% | RXF 393 renal 113% | SF-268 CNS 108% | SF-295 CNS 96.4% | SF-539 CNS 101% | UACC-257 melanoma 101% | M14 melanoma 99.5%

O=c1c2c(c3ccccc3n1-c1ccccc1)NC(=S)NC2c1ccc(Cl)cc1 (stereo not given)
inactive: DU-145 prostate 47.2% | K-562 leukemia 43.1% | MALME-3M melanoma 39.2% | MDA-MB-231 breast 50.5% | RXF 393 renal 46.3% | SF-268 CNS 43.5% | SF-295 CNS 25.9% | SF-539 CNS 21.2% | UACC-257 melanoma 44.1% | M14 melanoma 29.1%

CCCCCCCCCCC1OC(C)CC(C)O1 (stereo not given)
inactive: DU-145 prostate 104% | K-562 leukemia 86.5% | MALME-3M melanoma 98% | MDA-MB-231 breast 115% | RXF 393 renal 103% | SF-268 CNS 96% | SF-295 CNS 109% | SF-539 CNS 103% | UACC-257 melanoma 113% | M14 melanoma 101%

CCOC(=O)c1c(C)oc2ncnc(Nc3ccc(NC(=O)Nc4cccc(Cl)c4)cc3)c12
inactive: DU-145 prostate 70.8% | K-562 leukemia 67.7% | MALME-3M melanoma 81.4% | RXF 393 renal 63.6% | SF-268 CNS 86.4% | SF-295 CNS 79.6% | SF-539 CNS 16.6% | UACC-257 melanoma 84% | M14 melanoma 48.6%
active: MDA-MB-231 breast -18.7%

C=C(NC(=O)[C@H](C(C)C)N(C)c1cccc2[nH]ccc12)C(=O)OC
inactive: DU-145 prostate 100% | K-562 leukemia 89.4% | MALME-3M melanoma 92.8% | MDA-MB-231 breast 109% | RXF 393 renal 106% | SF-268 CNS 101% | SF-295 CNS 101% | SF-539 CNS 117% | UACC-257 melanoma 96.9% | M14 melanoma 94.9%

NNC(=O)CNc1ccc2ccccc2c1
active: RXF 393 renal -7.3% | M14 melanoma -100%
inactive: DU-145 prostate 95.8% | K-562 leukemia 86.8% | MALME-3M melanoma 98.9% | MDA-MB-231 breast 104% | SF-268 CNS 120% | SF-295 CNS 118% | SF-539 CNS 95.4% | UACC-257 melanoma 105%

O=C(/C=C/c1ccc(Br)cc1)c1ccccc1
inactive: DU-145 prostate 95.6% | K-562 leukemia 59.4% | MALME-3M melanoma 104% | MDA-MB-231 breast 101% | RXF 393 renal 98.7% | SF-268 CNS 90.9% | SF-295 CNS 96.7% | SF-539 CNS 100% | UACC-257 melanoma 84.3% | M14 melanoma 87.6%

COc1ccc(-c2nc(Nc3nc4ccccc4[nH]3)nc(N)c2C#N)cc1
inactive: DU-145 prostate 108% | K-562 leukemia 97.2% | MALME-3M melanoma 106% | MDA-MB-231 breast 91.9% | RXF 393 renal 134% | SF-268 CNS 99% | SF-295 CNS 114% | SF-539 CNS 97.2% | UACC-257 melanoma 108% | M14 melanoma 99.5%

CC/C(=N\Nc1nc2ccccc2n1C)c1ccccn1
inactive: DU-145 prostate 11.8% | MDA-MB-231 breast 20.8%
active: K-562 leukemia 8.28% | MALME-3M melanoma 9.46% | RXF 393 renal 2.73% | SF-268 CNS 3.39% | SF-295 CNS -19.8% | SF-539 CNS -6.18% | UACC-257 melanoma -0.857% | M14 melanoma -19%

CN1C(=O)C(=Cc2coc3ccc(Br)cc3c2=O)C(=O)N(C)C1=O
inactive: DU-145 prostate 103% | K-562 leukemia 127% | MALME-3M melanoma 139% | MDA-MB-231 breast 97.6% | RXF 393 renal 93.6% | SF-268 CNS 97.6% | SF-295 CNS 120% | SF-539 CNS 100% | UACC-257 melanoma 101% | M14 melanoma 99.8%

C=CCSc1nnc(COc2ccc3c(C)c(Cc4ccccc4)c(=O)oc3c2C)o1
inactive: DU-145 prostate 106% | K-562 leukemia 96.2% | MALME-3M melanoma 108% | MDA-MB-231 breast 104% | RXF 393 renal 114% | SF-268 CNS 101% | SF-295 CNS 99.9% | SF-539 CNS 101% | UACC-257 melanoma 102% | M14 melanoma 102%

O=C(NCCNCCO)c1cc([N+](=O)[O-])cc([N+](=O)[O-])c1O
inactive: DU-145 prostate 99.3% | K-562 leukemia 102% | MALME-3M melanoma 107% | MDA-MB-231 breast 109% | RXF 393 renal 109% | SF-268 CNS 102% | SF-295 CNS 101% | SF-539 CNS 106% | UACC-257 melanoma 103% | M14 melanoma 102%

COc1cc(N2C(=O)C=CC2=O)ccc1N1C(=O)C=CC1=O
inactive: DU-145 prostate 114% | K-562 leukemia 64.5% | MALME-3M melanoma 97.3% | MDA-MB-231 breast 116% | RXF 393 renal 110% | SF-268 CNS 105% | SF-295 CNS 99.9% | SF-539 CNS 101% | UACC-257 melanoma 104% | M14 melanoma 103%

NC(N)=Nc1ccc(/C=C2\C=Cc3ccccc32)cc1
inactive: DU-145 prostate 80.9% | K-562 leukemia 13.6% | MALME-3M melanoma 88.8% | MDA-MB-231 breast 42.4% | RXF 393 renal 63.7% | SF-268 CNS 64.5% | SF-295 CNS 80.6% | SF-539 CNS 81.3% | UACC-257 melanoma 77.5% | M14 melanoma 73.4%

O=C1/C(=C\c2cn(-c3nc(N4CCOCC4)nc(N4CCOCC4)n3)c3ccccc23)c2ccccc2N1c1c(Cl)cccc1Cl
active: RXF 393 renal -10.8%
inactive: DU-145 prostate 57.1% | K-562 leukemia 80.6% | MALME-3M melanoma 95.6% | MDA-MB-231 breast 76.9% | SF-268 CNS 57.8% | SF-295 CNS 37.6% | SF-539 CNS 63% | UACC-257 melanoma 80.7% | M14 melanoma 78.2%

COc1cc2cn3c4ccc(O)cc4[nH]c(=O)c3c2cc1OC
inactive: MDA-MB-231 breast 30.9% | RXF 393 renal 26.8% | SF-268 CNS 18.1%
active: DU-145 prostate 3.02% | K-562 leukemia 3.94% | MALME-3M melanoma 1.16% | SF-295 CNS -11% | SF-539 CNS 5.31% | UACC-257 melanoma -10.1% | M14 melanoma 3.61%

CC(=O)Nc1nc(C)c(C(=O)N/N=C/N2CCCCC2)s1
inactive: DU-145 prostate 137% | K-562 leukemia 137% | MALME-3M melanoma 119% | MDA-MB-231 breast 111% | RXF 393 renal 112% | SF-268 CNS 111% | SF-295 CNS 127% | SF-539 CNS 99.3% | UACC-257 melanoma 120% | M14 melanoma 111%

Oc1ccc(CN(Cc2ccc(C(F)(F)F)cc2)Cc2ccc(O)c3ncccc23)c2cccnc12
active: K-562 leukemia 8.17% | SF-295 CNS 6.95% | UACC-257 melanoma -27.7% | M14 melanoma 3.46%
inactive: DU-145 prostate 24.1% | MALME-3M melanoma 23.7% | MDA-MB-231 breast 48.4% | RXF 393 renal 11.2% | SF-268 CNS 25.6% | SF-539 CNS 15.2%

CCCC(=O)Nc1ccccc1C(=O)O
inactive: DU-145 prostate 97.6% | K-562 leukemia 104% | MALME-3M melanoma 106% | MDA-MB-231 breast 123% | RXF 393 renal 93.7% | SF-268 CNS 92.4% | SF-295 CNS 93.9% | SF-539 CNS 102% | UACC-257 melanoma 85.2% | M14 melanoma 98.6%

CCC(C)(C)c1ccc(OCCCCCCN2CCNCC2)cc1
inactive: DU-145 prostate 49.3% | MALME-3M melanoma 72% | MDA-MB-231 breast 78.5% | RXF 393 renal 35.9% | SF-268 CNS 78.5% | SF-295 CNS 84.4% | SF-539 CNS 61.4% | UACC-257 melanoma 75.9% | M14 melanoma 65.5%
active: K-562 leukemia -29%

O=C1Nc2c(c(=O)n(-c3ccccc3)c3ccccc23)C(c2ccc(Cl)cc2)N1 (stereo not given)
inactive: DU-145 prostate 86.7% | K-562 leukemia 93.7% | MALME-3M melanoma 121% | MDA-MB-231 breast 89.1% | RXF 393 renal 103% | SF-268 CNS 70.9% | SF-295 CNS 65.3% | SF-539 CNS 77% | UACC-257 melanoma 118% | M14 melanoma 95.2%

CC1=C(C)C(=O)C(C(C)C2=C(C)C(=O)C(C)=C(C)C2=O)=C(C)C1=O
inactive: DU-145 prostate 92.7% | K-562 leukemia 37.5% | MALME-3M melanoma 119% | MDA-MB-231 breast 94.2% | RXF 393 renal 11.3% | SF-268 CNS 101% | SF-295 CNS 128% | SF-539 CNS 81.2% | UACC-257 melanoma 92.7% | M14 melanoma 108%

O=C(NCCCl)Nc1nccnc1OCc1ccc(F)cc1
inactive: DU-145 prostate 114% | K-562 leukemia 99.4% | MALME-3M melanoma 148% | MDA-MB-231 breast 87.6% | RXF 393 renal 109% | SF-268 CNS 99.2% | SF-295 CNS 99.2% | SF-539 CNS 109% | UACC-257 melanoma 109% | M14 melanoma 95.3%
